# From PubChem BioAssay (NCATS)
# Values joined by “and” are separate entries in the source; they are usually repeats but may differ in a detail not shown here. Equal values may be shown once. Records with an inconclusive call do not appear. Where a call stands in place of a potency, no number is given. Active and inactive are the calls of the source. Calls come from the whole dose curve; as a rule, active = well fitted cell-killing curve with a large enough effect; inconclusive = small, poorly fitted or top-dose-only effect; inactive = no such curve, though single readings can be large or run the other way.
# Assay: qHTS of pediatric cancer cell lines to identify multiple opportunities for drug repurposing: Primary screen for MG 63 (6-TG R) cells (AID 1347105); note: nearly all actives have a fitted effect of over 50% in size
# Conditions: MG 63 (6-TG R) viability, CellTiter-Glo, 48 h; series mostly up to 46 µM; activity change, negative = cytotoxic: at the top concentration
# From the text: Drug repurposing or repositioning has been offered as a strategy for drug development in oncology programs. This approach has special potential for childhood cancers and other rare or orphan diseases, where the expected return on new drug development has been a disincentive to pharmaceuticals. […] In this project we exploit the poly-pharmacology of drugs to discover new indications via phenotypic screening of a panel of 19 well-characterized cell lines derived from solid tumors seen in children and adolescents. The goal is to identify approved drugs with previously unrecognized anticancer properties that has the potential to reveal new mechanisms and biological processes involved in carcinogenesis or drug resistance. We employed a titration-based paradigm (quantitative high-throughput screening or qHTS), where all compounds were tested at multiple concentrations for their effect on cell viability. Concentration-response curves (CRCs) were derived directly from the primary screen, and both potency and efficacy values were used to identify compounds with robust bioactivity profiles. We screened the NIH Chemical Genomics Center (NCGC) Pharmaceutical Collection (NPC) and Mechanism Interrogation Plate (MIPE) small molecule collections of approved and investigational compounds against these cell lines; and measured metabolically active cells after 48 hours of compound treatment as a proxy for cell viability. […] Assay Submitter: Nathalia J. Martinez, National Center for Advancing Translational Sciences, National Institutes of Health, Rockville, MD, USA; email: natalia.martinez@nih.gov Shen, M et al. Quantitative high-throughput phenotypic screening of pediatric cancer cell lines identifies multiple opportunities for drug repurposing. Oncotarget 2017 Dec 19;9(4):4758-4772. PMID 29435139.
# The cells were obtained from University of North Carolina (UNC), Pediatric Preclinical Testing Program (PPT), and Coriell Institute (CI). qHTS cell viability assay: Cells were assayed in growth media at a density of 500-1,000 cells/well. Five microliters of cells were dispensed into 1,536-well, white, solid-bottom, TC-treated plates (Greiner Bio One) using a multidrop dispenser and incubated at 37 degrees C, 5% CO2, under a humidified atmosphere for 5 hours. Twenty-three nanoliters of compounds and controls (neutral control DMSO or positive control bortezomib at final concentration of 2.3 µM) were subsequently transferred by Kalypsys pintool. For primary screens, the MIPE collection was tested at 11-point dilutions (final concentrations range from 0.78 nM to 46 µM) and the NPC collection at 8-point dilutions (final concentrations range from 0.59 nM to 46 µM). Compounds tested in follow-up screens were assayed at 11-point dilutions. Cells were incubated for 48 hours, followed by addition of 3 µL of CellTiter-Glo (Promega). After a 15 min incubation at room temperature, samples were analyzed for luminescence intensity using a ViewLux High-throughput CCD imager equipped with clear filters.
# Potency is the fitted concentration of half-maximal effect.
SMILES,Potency,"activity change, negative = cytotoxic"
CC(C)C1CCC(C(=O)N[C@H](Cc2ccccc2)C(=O)O)CC1 (stereo not given in full),inactive,–
CC(=O)[C@H]1CC[C@H]2[C@@H]3CCC4=CC(=O)CC[C@]4(C)[C@H]3CC[C@]12C,11.8 µM (active),–
Nc1nc(F)nc2c1ncn2[C@@H]1O[C@H](CO)[C@@H](O)[C@@H]1O,42.2 nM (active) and 590 nM (active),–
CCOC(=O)c1ccc(OC(=O)CCCCCN=C(N)N)cc1,inactive,–
NS(=O)(=O)c1cc2c(cc1Cl)NC(C(Cl)Cl)NS2(=O)=O (stereo not given),inactive,–
C[C@@H]1C[C@H]2[C@@H]3CCC4=CC(=O)C=C[C@]4(C)[C@@]3(Cl)[C@@H](O)C[C@]2(C)[C@@]1(OC(=O)c1ccco1)C(=O)CCl,23.5 µM (active),–
CCn1cc(C(=O)O)c(=O)c2cc(F)c(N3CCNCC3)cc21,inactive,–
CC(C)(C#N)c1cc(Cn2cncn2)cc(C(C)(C)C#N)c1,inactive,–
CC(C(=O)O)c1ccc2c(c1)CC(=O)c1ccccc1S2 (stereo not given),–,-8.31% (inactive)
CCCOc1ccc(C(=O)OCCN(CC)CC)cc1N,inactive,–
CCN[C@H]1C[C@H](C)S(=O)(=O)c2sc(S(N)(=O)=O)cc21,inactive,–
CS(=O)(=O)c1ccc([C@@H](O)[C@@H](CO)NC(=O)C(Cl)Cl)cc1,inactive,–
O=c1oc2c(O)c(O)cc3c(=O)oc4c(O)c(O)cc1c4c23,inactive,–
OC(Cn1cncn1)(Cn1cncn1)c1ccc(F)cc1F,inactive,–
O=C(O)c1ccc(-n2nc(-c3ccccc3O)nc2-c2ccccc2O)cc1,inactive,–
CCOc1cc(N)c(Cl)cc1C(=O)NCC1CN(Cc2ccc(F)cc2)CCO1 (stereo not given),–,-16.5% (inactive)
O=NN(CCCl)C(=O)NC1CCCCC1,inactive,–
CO[C@@]12[C@H](COC(N)=O)C3=C(C(=O)C(C)=C(N)C3=O)N1C[C@@H]1N[C@@H]12,14.8 µM (active),–
Cc1cc(NS(=O)(=O)c2ccc(N)cc2)no1,inactive,–
CNS(=O)(=O)Cc1ccc2[nH]cc(CCN(C)C)c2c1,inactive,–

SMILES,Potency,"activity change, negative = cytotoxic"
O=S(=O)(O)CCS,inactive,–
CN(C)CCc1c[nH]c2ccc(CS(=O)(=O)N3CCCC3)cc12,inactive,–
Clc1ccccc1CN1CCc2sccc2C1,inactive,–
CN(CCOc1ccc(CC2SC(=O)NC2=O)cc1)c1ccccn1 (stereo not given),inactive,–
O=C(O)c1cc(=O)[nH]c(=O)[nH]1,inactive,–
COc1cnc(NS(=O)(=O)c2ccc(N)cc2)nc1,–,2.71% (inactive)
COc1cccc(N(C)C(=S)Oc2ccc3c(c2)CCCC3)n1,inactive,–
CCCN[C@H]1CCc2nc(N)sc2C1,inactive,–
NC(=O)c1cccnc1,inactive,–
COc1ccc2c(c1)c(CC(=O)OCC(=O)O)c(C)n2C(=O)c1ccc(Cl)cc1,inactive,–
CCOCC(O)COc1ccc(NC(=O)CC[S+](C)C)cc1 (stereo not given),inactive,–
C[C@@H](CN1CC(=O)NC(=O)C1)N1CC(=O)NC(=O)C1,–,-15% (inactive)
CCC(=O)O[C@]1(C(=O)SCF)[C@H](C)C[C@H]2[C@@H]3C[C@H](F)C4=CC(=O)C=C[C@]4(C)[C@@]3(F)[C@@H](O)C[C@@]21C,inactive,–
S=P(N1CC1)(N1CC1)N1CC1,–,-17.8% [at 92.7 µM] (inactive)
CNC1CCCN(c2c(F)cc3c(=O)c(C(=O)O)cn(C4CC4)c3c2OC)C1 (stereo not given),inactive,–
O=C(O)C1CCCN(CCC=C(c2ccccc2)c2ccccc2)C1 (stereo not given),–,13.4% (inactive)
COC(=O)Nc1nc2ccc(S(=O)c3ccccc3)cc2[nH]1 (stereo not given),668 nM (active) and 14.8 µM (active),–
CC(C)C[C@H](NC(=O)[C@H](CCc1ccccc1)NC(=O)CN1CCOCC1)C(=O)N[C@@H](Cc1ccccc1)C(=O)N[C@@H](CC(C)C)C(=O)[C@@]1(C)CO1,42.2 nM (active) and 59 nM (active),–
COCCCOc1cc(C[C@@H](C[C@H](N)[C@@H](O)C[C@H](C(=O)NCC(C)(C)C(N)=O)C(C)C)C(C)C)ccc1OC,inactive,–
CCC(C)(C)c1ccc(CC(C)CN2C[C@@H](C)O[C@@H](C)C2)cc1 (stereo not given in full),–,-57.2% (inactive)
